Among all 4,700 compounds or so, about 760 (16%) were called active. The list is a sample of the results. A number with no mark means an inactive call.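 Rule for the calls: active = inhibition above a cutoff derived from the DMSO control wells (cut at about 28% in these data); inactive = the rest.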
Biological target: Microphthalmia-associated transcription factor (Homo sapiens) (UniProt O75030)
Assay: blockers of human MITF dimerization – biochemical, AlphaScreen, triplicate, confirmation (AID 1259372)
Details: AlphaScreen MITF homodimerization, biotin/His-MITF beads; at 2.6 µM; hits give high values

Microphthalmia-associated transcription factor (Homo sapiens), sequence (O75030 whole entry, looked up): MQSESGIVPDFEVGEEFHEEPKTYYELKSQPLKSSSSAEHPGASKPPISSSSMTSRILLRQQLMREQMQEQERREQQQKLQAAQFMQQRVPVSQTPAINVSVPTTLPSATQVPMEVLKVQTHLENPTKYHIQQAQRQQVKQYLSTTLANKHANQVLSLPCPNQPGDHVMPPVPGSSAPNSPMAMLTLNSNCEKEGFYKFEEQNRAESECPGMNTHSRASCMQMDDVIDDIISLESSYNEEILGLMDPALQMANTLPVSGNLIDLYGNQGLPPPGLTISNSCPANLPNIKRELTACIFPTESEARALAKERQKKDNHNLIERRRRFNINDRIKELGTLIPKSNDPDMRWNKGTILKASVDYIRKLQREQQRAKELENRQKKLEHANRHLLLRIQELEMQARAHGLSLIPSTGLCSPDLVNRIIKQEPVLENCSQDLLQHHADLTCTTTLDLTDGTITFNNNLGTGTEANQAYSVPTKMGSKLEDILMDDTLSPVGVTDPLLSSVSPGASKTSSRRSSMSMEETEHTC

Row | SMILES | inhibition
1 | CN1CCC(N(C)c2ncnc3scc(-c4ccc(Cl)cc4)c23)CC1 | -5.93%
2 | COc1ccc(CN2CCN(Cc3ccccc3)CC2)cc1C | -1.48%
3 | CCC(CC)N1CCN(Cc2ccc(F)cc2)CC1 | 3.06%
4 | CSc1ccccc1NC(=O)CN(C)CC(=O)Nc1ccc(C#N)c(Cl)c1 | 4.26%
5 | COc1cc(NC(=O)CCc2nc(C3=CCN(C)CC3)no2)cc(OC)c1OC | 66.9% (active)
6 | CCOC(=O)C1C2NC(=S)N(CC)C1(C)Oc1ccc(Cl)cc12 (stereo not given) | 33.4% (active)
7 | CCC(C)N1CCN(Cc2cccc(OC)c2)CC1 (stereo not given) | 13.4%
8 | Fc1ccccc1CN1CCN(Cc2ccccc2F)CC1 | 4.39%
9 | CCOC(=O)C1C2NC(=S)N(c3ccc(F)cc3)C1(C)Oc1c(OCC)cccc12 (stereo not given) | 24.2%
10 | CCC(C)N1CCN(Cc2ccc(SC)cc2)CC1 (stereo not given) | 3.6%
